# Reference: ChEMBL document CHEMBL4513160, “CO-ADD screening of MMV (CH) - Small Polar Library”
# Out of some 23,000 compounds screened, about 30 (0.1%) showed an effect of 50% or more. What follows is part of a selection rich in strong results, with near analogues and random picks from the rest. Measured potencies and affinities stand elsewhere.
# Tested on: Pseudomonas aeruginosa
# Conditions: Concentration 300 ug.mL-1; ASSAY_TEST Inhibition of Bacterial Growth; detection method Absorption (OD600); MEDIA CAMHB; plate type 384well; NBS; CORNING #3640; time 18 hr
row,Structure (SMILES),Inhibition [%]
1,CCc1ccc(C2CNCCO2)cc1 (stereo unspecified),46.05
